# Screening results deposited in PubChem BioAssay by National Center for Advancing Translational Sciences (NCATS).
# Luciferase inh: Firefly luciferase inhibition profiling of diverse chemical library using quantitative high-throughput screening. Luciferin 4-monooxygenase (Photinus pyralis), P08659. purified P. pyralis luciferase, luminescence, biochemical. Potency, µM (series often up to 115 µM), usual class: inhibitors. 76,000 compounds, 2.5% hits. AID 1347043, 2019; note: nearly all actives have a fitted effect of over 65% in size
#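 Purified P. pyralis luciferase (10nM final) in 50mM Tris acetate pH 7.5, 10mM Mg acetate, 0.01% Tween-20, 0.05% BSA with 10uM D-luciferin and 10uM ATP. Compounds titrated qHTS. Luminescence imaged on CCD.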
# hNpr1 antagonist: Natriuretic polypeptide receptor (hNpr1) antagonism - Primary qHTS. Atrial natriuretic peptide receptor 1 (Homo sapiens), P16066. HEK293 hNpr1 GloSensor cGMP, ANP-stimulated luminescence. Potency, µM (highest dose often 46.3 µM), actives largely listed as inhibitors. 76,000 compounds, 1.6% hits. AID 1347048, 2019; calls by dose curve; note: nearly all actives have a fitted effect of over 60% in size
# Target sequence (P16066 whole entry, looked up): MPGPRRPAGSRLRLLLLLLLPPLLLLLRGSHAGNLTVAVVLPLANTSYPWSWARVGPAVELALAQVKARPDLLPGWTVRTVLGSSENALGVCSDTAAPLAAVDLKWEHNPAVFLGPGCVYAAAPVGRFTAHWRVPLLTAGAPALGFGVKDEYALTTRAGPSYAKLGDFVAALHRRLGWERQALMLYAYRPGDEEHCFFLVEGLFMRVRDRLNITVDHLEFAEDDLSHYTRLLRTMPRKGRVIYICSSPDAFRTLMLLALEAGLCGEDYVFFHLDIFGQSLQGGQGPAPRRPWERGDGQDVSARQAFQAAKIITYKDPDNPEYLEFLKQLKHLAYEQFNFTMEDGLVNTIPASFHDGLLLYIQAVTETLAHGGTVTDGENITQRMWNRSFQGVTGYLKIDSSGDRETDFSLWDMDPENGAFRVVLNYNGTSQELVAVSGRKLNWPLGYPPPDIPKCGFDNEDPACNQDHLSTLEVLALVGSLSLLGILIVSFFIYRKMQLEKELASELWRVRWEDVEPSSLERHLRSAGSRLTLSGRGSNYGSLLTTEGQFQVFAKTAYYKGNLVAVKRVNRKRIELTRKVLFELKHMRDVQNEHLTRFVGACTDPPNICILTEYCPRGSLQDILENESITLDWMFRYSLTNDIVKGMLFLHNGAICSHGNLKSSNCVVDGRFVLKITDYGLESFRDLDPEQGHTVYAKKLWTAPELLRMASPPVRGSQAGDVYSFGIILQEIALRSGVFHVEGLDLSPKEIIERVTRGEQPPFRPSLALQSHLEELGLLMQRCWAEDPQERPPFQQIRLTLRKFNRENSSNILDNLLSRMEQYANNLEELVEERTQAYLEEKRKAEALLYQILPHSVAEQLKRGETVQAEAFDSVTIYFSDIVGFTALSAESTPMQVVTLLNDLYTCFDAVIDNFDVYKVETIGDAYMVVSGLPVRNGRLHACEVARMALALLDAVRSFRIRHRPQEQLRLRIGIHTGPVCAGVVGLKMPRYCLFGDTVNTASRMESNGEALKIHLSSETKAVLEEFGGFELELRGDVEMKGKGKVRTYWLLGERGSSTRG
#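 Compound pre-incubated 30 min at room temperature on GloSensor-loaded HEK293 cells stably carrying hNpr1 and the pGS-40F cGMP biosensor. Stimulation uses hNppA at 0.1 nM final; luminescence is taken at baseline and 20 min post-agonist.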
# NIH3T3 tox: Cytotoxic Profiling in NIH 3T3 Cell Line of Diverse Libraries Using Quantitative High-Throughput Screening; Potency, µM (highest dose often 96.7 µM), usual class: inhibitors; NIH 3T3 viability, CellTiter-Glo ATP luminescence, 48-72 h; 94,000 compounds, 4.3% hits; note: nearly all actives have a fitted effect of over 55% in size
#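 Cytotoxicity was measured by CellTiter-Glo ATP luminescence after 48 or 72 h compound exposure at 37 °C. Mouse NIH 3T3 fibroblasts were seeded at 400 cells/well and dosed by 23 nL pin transfer.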
# HEK cytotox: Cytotoxic Profiling in HEK 293 Cell Line of Diverse Libraries Using Quantitative High-Throughput Screening. HEK 293 viability, ATP luminescence (CellTiter-Glo), 48-72 h. Potency, µM (highest dose often 115 µM), actives largely listed as inhibitors. 94,000 compounds, 6.6% hits. AID 1345083, 2018; note: nearly all actives have a fitted effect of over 60% in size
#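 Pintool-delivered compounds were incubated with HEK 293 cells (250 cells/well) at 37 degree Celsius for 48 or 72 hr. ATP-dependent luminescence (CellTiter-Glo) then reported remaining viable cells.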
# Hits are given with their value; i = inactive; ? = inconclusive; nt = no result shown. Compounds with a hit are over-represented: about 11% of the library has one in this group of screens. Unless noted, calls come from the whole dose curve; as a rule, active = well fitted curve in the direction sought with a large enough effect; inconclusive = small, poorly fitted or top-dose-only effect, or another doubt; inactive = no such curve, though single readings can be large; an effect the other way counts as inactive or inconclusive.
SMILES,Luciferase inh,hNpr1 antagonist,NIH3T3 tox,HEK cytotox
CC1(c2ccccc2)N(Cc2ccccc2C#N)C(=O)OC12CCN(CCc1ccccc1)CC2 (stereo not drawn),i,i,?,?
COc1cccc(-c2ccc(C(=O)N3CCC(NC(=O)c4ccccc4Cl)CC3)cc2)c1,nt,nt,?,39.8µM
COc1cccc(-c2ccc(CN3CCCC(NC(=O)c4ccc(Cl)nc4)C3)cc2)c1 (stereo not drawn),nt,nt,32µM,14µM
CC(=O)N1CCn2c(nnc2C2CCCN2Cc2scnc2C)C1 (stereo not drawn),nt,nt,i,i
CN(C)c1ccc(CN2CCC3(C2)C(=O)N(Cc2ccccc2)c2ccccc23)cc1 (stereo not drawn),i,i,?,35.5µM
Cn1ccc(C(=O)N2CC(CNc3ccccc3)C3(C2)CN(c2ccccc2)C3)n1 (stereo not drawn),i,?,?,63µM
COc1ccc(C2(C(=O)N3CCCN(c4cc(-c5ccc(C)c(C)c5)[nH]n4)CC3)CC2)cc1,i,?,32µM,25µM
Cc1ccc([S+](=O)([O-])N2CCN(c3nccc(Nc4ccccc4F)n3)CC2)cc1,nt,nt,?,31.6µM
COc1ccc(Cc2nc3nccc(-c4ccc5c(c4)OCCCO5)n3n2)cc1,i,i,?,?
CC1=C[C@@H](CN(C)CCO)[C@H](C(C)C)C[C@H]1Cc1nnc(-c2ccc(N(C)C)cc2)o1,i,i,39.8µM,63.1µM
Cn1ncc2c(C(=O)NCc3ccc4c(c3)OCO4)cc(-c3ccccc3C(F)(F)F)nc21,nt,nt,?,35µM
Cc1ccc(C(=O)N2CC(Oc3ccc(F)cc3F)C2)cc1,nt,nt,i,i
Cc1cc(C(=O)N2CCCC(O)(CN3CCCC3)C2)ccc1Cl (stereo not drawn),i,i,i,i
Cc1cn2nc(C(=O)N3CCCC3)cc2c(N(C)Cc2ccccc2)n1,i,i,?,?
CCOc1ccccc1C1NC(=O)N(CC(=O)Nc2ccc(OC)c(Cl)c2)C2=C1C(=O)OC2 (stereo not drawn),?,i,?,i
COc1ccccc1-c1ccc(CN2CCCCC2C(=O)NCc2ccccc2Cl)cc1 (stereo not drawn),nt,nt,28.2µM,?
O=C(NCCc1ccccn1)c1c[nH]c2ncccc12,?,i,i,i
CC(C)Oc1ccccc1CN1CCC2(CC1)CC(O)CCO2 (stereo not drawn),i,i,i,i
CC(=O)Nc1cccc(-c2cn(C)c(=O)n3cc(COc4ccc(Cl)cc4)nc23)c1,?,i,?,?
O=C(NC1CCN(c2cc(-c3ccc(Cl)cc3)[nH]n2)CC1)c1ccc2[nH]ccc2c1,i,i,35.5µM,39.8µM
CS(=O)(=O)N1CCCC(C(=O)N2CCC(c3ccccc3)CC2)C1 (stereo not drawn),nt,nt,i,i
O=C(c1ccc(Cl)nc1)N1CCN(c2ccc3nnc(-c4ccccc4)n3n2)CC1,nt,nt,?,i
O=C(CCc1ccc(-c2ccc(Cl)cc2)[nH]1)N[C@@H]1C[C@@H]2OCC[C@@H]21,i,i,?,79.4µM
CC(C)(C)C(=O)N1CCC(C(=O)N2CCCC2c2nc3ccncc3[nH]2)CC1 (stereo not drawn),nt,nt,i,i
O=C(COc1ccccc1)NC[C@H]1Cn2c(-c3ccc(Cl)cc3)cnc2CO1,i,i,?,100µM
SMILES,Luciferase inh,hNpr1 antagonist,NIH3T3 tox,HEK cytotox
COCc1ccc2c(c1)c(OC(C)(C)C(=O)N1CCOCC1)nn2Cc1cccnc1,i,i,32µM,i
COc1ccc2nc([C@H]3CCN(Cc4cccc(C#N)c4)C3)[nH]c2c1,i,i,32µM,40µM
O=C(Cc1ccsc1)N1CCC2(CC1)CN(Cc1ccccc1)CC2CO (stereo not drawn),i,i,?,?
c1cc2c(cc1-c1noc(-c3nc(-c4ccc5c(c4)OCO5)no3)n1)OCO2,i,i,i,i
CC(=O)c1ccc(NC(=O)O[C@@H]2CO[C@H]3[C@@H]2OC[C@@H]3NC(=S)NC2CCCCC2)cc1,i,i,i,79.4µM
O=c1[nH]c(C2CCCN(Cc3ccc(Cl)cc3)C2)nc2ccc(F)cc12 (stereo not drawn),i,?,i,?
O=C([C@@H]1C[C@H](F)CN1S(=O)(=O)Cc1ccc(Cl)cc1)N1CCc2ccccc2C1,i,?,15.8µM,?
COc1ccc(-c2cn(C)c(=O)n3cc(COc4ccc(Cl)cc4)nc23)c(C)c1,i,i,10µM,?
CCn1cc(CN2CCC3(CC2)CC(c2ccccc2)CN3C)cn1 (stereo not drawn),i,i,i,i
O=C(Nc1cnc(-c2ccccc2)nc1)c1ccco1,11µM,i,i,i
O=C(NCc1cccc(Cl)c1)c1ccc2oc(-c3ccncc3)nc2c1,nt,nt,i,?
Cc1cn2nc(-c3nc(C4CCCN(C(=O)c5ccc(C)c(F)c5)C4)no3)cc2c(=O)[nH]1 (stereo not drawn),i,i,i,i
CC(=O)N1CCC2(CC1)CN(Cc1ccncc1)Cc1ccccc1O2,nt,nt,i,i
COc1ccccc1-c1cnc2n[nH]c(-c3ccccc3)c2n1,i,i,79µM,?
Oc1ccccc1CN1CCOC[C@H]1c1ncc(-c2ccc(F)cc2F)[nH]1,i,i,?,79.4µM
O=C(N[C@H]1CC[C@H](Nc2nccc(-c3cccnc3)n2)C1)c1ccc(O)cc1,i,i,?,?
CC1(C)CC2CC(C)(CN2C(=O)CC(c2ccccc2Cl)c2c[nH]c3ccccc23)C1 (stereo not drawn),i,i,?,25µM
O=[S+]([O-])(Nc1cccnc1)c1ccc2c(c1)OCCN(Cc1cncc(F)c1)C2,i,i,44.7µM,i
COc1ccc2nc(C[C@@H]3C[C@@H](C(C)C)[C@H](CNC(=O)[C@@H]4CCCC[C@@H]4C(=O)O)C=C3C)[nH]c2c1,i,i,i,i
O=C(NC1CCCCC1)c1nc2sccn2c1-c1cccnc1,nt,nt,i,i
COc1cc(-c2nc(-c3c(C)noc3C)cc3[nH]c(C)cc23)ccn1,i,i,?,89µM
Cc1ccc(NC(=O)c2ccc(N3CC4CC(C3)[C@H]3CCCC(=O)N3C4)nc2)c(C)c1 (stereo partly drawn),i,i,i,i
O=C(c1ccsc1)N1CCN(c2cc(-c3ccc(Cl)cc3)[nH]n2)CC1,i,i,25µM,?
Cc1cc(C(=O)N2CCC3(CC2)Nc2ccccc2NC3=O)c2ccccc2n1,i,i,i,i
O=C1NCCOCCCN(C(=O)Nc2ccccc2)[C@H]2CCCC[C@@H]12,i,i,i,i
SMILES,Luciferase inh,hNpr1 antagonist,NIH3T3 tox,HEK cytotox
c1ccc(-c2cnc3n[nH]c(-c4ccccc4)c3n2)cc1,i,i,?,100µM
Cc1ccc(-c2cc3c(ccn3C)c(C(=O)NCc3cccnc3)n2)cn1,i,i,35.5µM,?
Cc1ccc(NC(=O)CC2CCCN(c3cnn(CC4CC4)c(=O)c3)C2)c(C)c1 (stereo not drawn),i,i,i,i
Cc1ccc(-c2nnc3ccc(N4CCCC4)nn23)nc1,i,i,?,i
O=C1CC2(CCN(C(=O)C3CCCN(C(=O)c4ccc(Cl)nc4)C3)CC2)Oc2ccccc2N1 (stereo not drawn),nt,nt,i,i
Cc1nn(-c2ccccc2)c2c1C(C)N(CC1CN(C(=O)c3ccc(Cl)cc3)C1)C2=O (stereo not drawn),nt,nt,35.5µM,?
COc1ccc(Cn2c(=O)c(C(=O)NCC(F)F)nc3cccnc32)cc1,nt,nt,i,i
